Measurements published in PubChem BioAssay AID624256 (NMMLSC, 2012).
Out of some 360,000 compounds screened, about 3,700 (1%) were called active. Inconclusive results (about 2%) are left out.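 Rule for the calls: active = normalized GFP-positive differentiation at or above the plate's own cutoff, the solvent-only control mean plus 3 SD; inconclusive = no clear call, values can overlap the other calls; inactive = the rest.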 What follows is part of a selection rich in actives, with near analogues and random picks from the rest.

Experiment: HoxA9-arrested leukemia cell differentiation promoters – flow cytometry, MLPCN library, primary screen (AID 624256);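 for GFP+ MAC1+ double positive: cells exposed to compound for four days before flow analysis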;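 for normalized GFP-positive differentiation: cells exposed to compound for four days before flow analysis; 0% = DMSO wells and 100% = fulvestrant positive control at 5 µM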
Conditions: ER-HoxA9 myeloid progenitors, lysozyme-GFP differentiation, at 10 µM; GFP+ MAC1+ double positive: measured here: differentiation confirmed by MAC1 staining, stronger effect = higher value; normalized GFP-positive differentiation: stronger effect = higher value

Structure (SMILES)	GFP+ MAC1+ double positive	outcome	normalized GFP-positive differentiation
CCN1C[C@@H]2[C@@H]3C(=O)N(C)C(=O)[C@@H]3[C@](C)(C1=O)N2C(=O)c1ccccc1	10.9%	–	43.5% (active)
CC(C)(C)N1C(=O)c2c(C(=O)OCc3ccccc3)[nH]c(-c3ccccc3)c2C1=O	1.4%	inactive	–
CC1(C(=O)NS(=O)(=O)c2ccc(C#N)cc2)CCN1C(=O)CC1CCCC1 (stereo not given)	0.6%	inactive	–
Cc1ccc(N2C(=O)c3ccccc3C2(O)c2ncc[nH]2)cc1 (stereo not given)	1.1%	inactive	–
Cc1cc(C)c(S(=O)(=O)NN=C2c3ccccc3[C@H]3Cc4csc[n+]4[C@@H]23)c(C)c1	1.3%	inactive	–
Cn1c(CCC(=O)OCC(=O)NCc2ccccc2Cl)nc(=O)c2ccccc21	34.4%	–	369% (active)
C=C1C(=O)[C@]23C[C@H]1CCC2[C@@]1(C)C(C[C@@H]3O)[C@](C)(C(=O)O)CC[C@@H]1O (stereo not given in full)	3.8%	–	13.1% (active)
COC(=O)[C@]12CCCCC=C1N(CCC1=CCCCC1)C(=O)[C@H](CC(=O)N1CCSCC1)C2	0.5%	inactive	–
O=c1[nH][nH]c2c1[C@H](c1ccc(Cl)cc1)O[C@H](CCc1ccccc1)C2	0.6%	inactive	–
Cc1cccc(C)c1NC(=O)COC(=O)c1ccccc1O	0.5%	inactive	–
CN(CCOc1ccccc1)C(=O)c1cc(-c2ccco2)nc2ccccc12	1.1%	inactive	–
Cc1ccc(CN2CC(N3CCC(Cc4ccccc4)CC3)CS2(=O)=O)cc1 (stereo not given)	1.6%	inactive	–
CCSc1nc(-c2ccc(OC)cc2)cc(-c2ccc(OC)cc2)c1C#N	7.7%	inactive	–
O=C1Nc2ccccc2-n2nnnc2C1N1CCN(c2cccc(C(F)(F)F)n2)CC1 (stereo not given)	1.4%	inactive	–
CN(C(=O)CN1CCN(c2cc(-c3ccc(OCc4ccccc4)cc3)ncn2)CC1)c1ccccc1	1.4%	inactive	–
CN(C)c1ccc(/C=C2\NC(=S)N(Cc3ccccc3)C2=O)cc1	23.7%	–	207% (active)
COc1ccc(NC(=O)/C(C#N)=C\c2cc(OC)c(OCc3ccc(C(=O)O)cc3)cc2Br)cc1	0.2%	inactive	–
O=C(CN(c1ccccc1)S(=O)(=O)c1ccc(Cl)cc1)Nc1ccccc1C(=O)N1CCCC1	17.3%	–	34.3% (active)
COC(=O)C[n+]1cccc2ccccc21	1%	–	236% (active)
Cc1ccccc1-c1nc(NC(C)C)nc2cc(-c3ccccc3)sc12	0.6%	inactive	–
COc1c(C(=O)N2CCCC2)ccc2ccccc12	0.8%	inactive	–
Cc1ccc(-c2nc(C#N)c(NCCCn3ccnc3)o2)cc1	2.5%	–	10.9% (active)
COc1ccccc1CNC(=O)c1cc(=O)c2ccccc2o1	1%	inactive	–
O=C(/C=C/[C@H]1O[C@@H](n2ccc(=O)[nH]c2=O)[C@H](O)[C@@H]1O)NCc1ccccn1	1.5%	inactive	–
COc1ccc(/C=C/C(=O)c2c(O)cc(OC)cc2OC)cc1	1.7%	inactive	–
Oc1ccccc1C1=NN(c2ccccc2)C(c2ccccc2)C1 (stereo not given)	0.2%	inactive	–
CCc1nc2c(OCCOc3ccccc3)cccn2c1N(C)C(=O)c1ccc(OC)cc1	0.8%	inactive	–

Structure (SMILES)	GFP+ MAC1+ double positive	outcome	normalized GFP-positive differentiation
CC1(C(=O)NS(=O)(=O)c2ccccc2)CCN1C(=O)C1CCCCC1 (stereo not given)	1.3%	inactive	–
Cc1ccc(NC(=O)C(C)OC(=O)C2CC3CCCC(C2)C3=O)cc1S(=O)(=O)N1CCOCC1 (stereo not given)	0.8%	inactive	–
CC(C)(C)CC(=O)Nc1nc(C(N)Cc2ccc(C(F)(F)F)cc2)cs1 (stereo not given)	0.2%	inactive	–
COc1ccc(S(=O)(=O)N2CCOCC2)cc1NC(=O)COc1ccccc1	0.8%	inactive	–
Cc1nn(-c2cc(Cl)ccc2N)c(=O)c2ccccc12	7.4%	–	51.3% (active)
CCc1nc2ccc(C(=O)NC3CCN(Cc4ccccc4)CC3)cn2c1N(C)CCN1CCOCC1	1.3%	inactive	–
Cc1cc2oc3ccc(NCCC4CCCN4C)cc3c(=O)c2cc1C (stereo not given)	6.6%	–	73.2% (active)
C[C@H]1COc2cc(N3CCSCC3)ccc2S(=O)(=O)N1	0.8%	inactive	–
CC1Cc2ccccc2N1S(=O)(=O)c1cccc(C(=O)NCC(c2ccco2)N2CCCC2)c1 (stereo not given)	1.4%	–	21.5% (active)
CC(=O)N1CCN(Cc2cc(=O)oc3cc(C)ccc23)CC1	1.6%	inactive	–
NCCCCC(C(=O)O)N(C(=O)OCc1ccccc1)C(=O)OCc1ccccc1 (stereo not given)	0.9%	inactive	–
O=C(Nc1cccc2ccccc12)c1[nH]c(-c2ccccc2)c2c1C(=O)N(C1CC1)C2=O	1.2%	inactive	–
CCCCNC(=O)C[C@@H]1C[C@@]2(C(=O)OCC)CCC=C2N(Cc2cccc3ccccc23)C1=O	0.6%	inactive	–
Cn1c(Nc2ccc(F)cc2)nc2cc(-c3ccsc3)sc2c1=O	0.7%	inactive	–
O=C(COC(=O)c1ccccc1O)NCc1ccco1	0.8%	inactive	–
O=C(Nc1cccc(-n2cnnn2)c1)c1cccnc1	2%	inactive	–
CC1=C(C(=O)N(C(C)C)C(C)C)CC(CC(=O)NCCCCc2ccccc2)C(=O)N1CCC1=CCCCC1 (stereo not given)	1%	inactive	–
O=C(N/N=C/c1ccccc1O)/C(=C/c1ccccc1)CCO	4.1%	–	31.5% (active)
O=C(C(=O)N1CCC(c2ccccc2)CC1)c1ccccc1	2.1%	inactive	–
Cc1ccc(-c2cnc(C(O)c3cccc(C)c3C)[nH]2)cc1 (stereo not given)	0.9%	inactive	–
Cc1cc2nc(C)n(CCCNC(=O)Nc3ccccc3)c2cc1C	1.2%	–	33% (active)
CCC1CCCCN1S(=O)(=O)Cc1ccccc1Cl (stereo not given)	3%	–	98.8% (active)
O=C(C[C@H]1CC[C@H]2[C@@H](COC[C@H](O)CN2C(=O)c2ccccn2)O1)N1CCN(c2ccccc2)CC1	2.6%	inactive	–
Cc1cc(Br)cn2c(Cc3ccsc3)c(-c3ccc(C#N)cc3)nc12	2%	inactive	–
COc1ccc(Cn2c(=S)[nH]c3cc(C(=O)N4CCCCC4)ccc3c2=O)cc1	0.2%	inactive	–
O=C(CN1CCOC1=O)N1CCCC(Nc2ccc(F)c(F)c2)C1 (stereo not given)	3.1%	inactive	–
COc1ccc(CCNC(=O)/C(C#N)=C2\N=C(NC(=O)c3cccs3)c3ccccc32)cc1	0.9%	–	28.9% (active)

Structure (SMILES)	GFP+ MAC1+ double positive	outcome	normalized GFP-positive differentiation
Cc1cccc(CNC(=O)c2sc(=O)n(Cc3ccccc3C)c2C)c1	4.1%	inactive	–
COc1cc(-c2n[nH]c(=S)n2Cc2ccccc2)cc(OC)c1OC	22.5%	–	297% (active)
O=C(CC[C@H]1O[C@@H](n2ccc(=O)[nH]c2=O)[C@H](O)[C@@H]1O)N[C@H](Cc1ccccc1)C(=O)NCCCN1CCCC1=O	0.7%	inactive	–
COc1ccc(-c2cc(NC=O)c3ncc(-c4ccccc4)n3c2)cc1OC	3.3%	inactive	–
Cn1cc(C2OC(=O)c3ccccc32)c2ccccc21 (stereo not given)	1.6%	inactive	–
O=C(Cc1ccc(Cl)cc1)c1ccccc1	0.7%	inactive	–
CC1(C)OC(=O)C2=C(C[C@@H](C3CC3)O[C@H]2c2ccc(Cl)cc2)O1	1.4%	inactive	–
Cc1ccc(S(=O)(=O)C(C#N)c2nc3ccccc3nc2N2CCCC2)cc1C (stereo not given)	1.7%	–	59% (active)
CC(CNC(=O)c1ccc(Br)o1)NC(=O)c1ccc(Br)o1 (stereo not given)	4.1%	inactive	–
COc1ccc(-c2nc3ccc(Br)cn3c2Cc2ccc(C)cc2)cc1OC	0.6%	inactive	–
CN(C)C(CNC(=O)c1cccc(S(=O)(=O)N2CCc3ccccc3C2)c1)c1ccccc1 (stereo not given)	0.7%	inactive	–
NC(c1csc(NC(=O)Nc2ccccc2Oc2ccccc2)n1)c1ccccc1Cl (stereo not given)	0.8%	inactive	–
O=C(NCCN1CCOCC1)c1ccccc1N1C(=O)[C@@H]2Cc3c([nH]c4ccccc34)C(c3cccc(Cl)c3)N2C1=O (stereo not given in full)	2.3%	inactive	–
Oc1cccc2cc(-c3ccncc3)cnc12	0.7%	inactive	–
OC(c1nc2ccc(F)cc2[nH]1)C(O)c1nc2ccc(F)cc2[nH]1 (stereo not given)	0.4%	inactive	–
CC(=O)Nc1cccc(-c2cc(NC=O)c3ncc(-c4ccc(F)c(Cl)c4)n3c2)c1	1.3%	inactive	–
CCCCCNC(=O)C1C(=O)Nc2ccccc2C(=O)N1C(C)(C)C (stereo not given)	0.8%	inactive	–
CCS(=O)(=O)c1ccc(-c2cccc(NC(=O)c3ccc(Br)o3)c2)nn1	1.2%	–	11.8% (active)
CCOc1ccc(C2C3=C(CCCC3=O)N(CC(=O)O)C3=C2C(=O)CCC3)cc1	0.6%	inactive	–
CC(=O)C1=C(C)NC(C)=C(C(C)=O)C1c1cn(-c2ccccc2)nc1-c1cccs1	0.7%	inactive	–
CCN(Cc1cc2cc(C)ccc2[nH]c1=O)S(=O)(=O)c1ccccc1	0.4%	inactive	–
COc1ccc(CCN=C2SCC(=O)N2Cc2ccccc2)cc1OC	0.1%	inactive	–
COc1ccc(N2CCN(c3ccc([N+](=O)[O-])nc3)CC2)cc1	0.9%	inactive	–
CN1C(=O)[C@H]2[C@@H](C3CC3)N3C(=O)CN(Cc4ccccc4)C(=O)[C@@]3(C)[C@H]2C1=O	1.6%	inactive	–
COc1ccc(-c2cc3c(c4c2ccn4C)C2CCC3C2)cn1 (stereo not given)	1.4%	inactive	–
N#C/C(=C\c1ccc(N2CCOCC2)o1)C(=O)N1CCOCC1	0.4%	inactive	–
